# Laboratory results as given in PubChem BioAssay (NCATS).
# Records with an inconclusive call do not appear. The source made the active and inactive calls. The call rests on the fitted dose curve; in most records, active means well fitted inhibition curve with a large enough effect; inconclusive means small, poorly fitted or top-dose-only effect; inactive means flat fitted curve, though single readings scatter.
# Tested on: CRL-7250
# Test: qHTS assay to identify novel small-molecules to repurpose for Merkel cell carcinoma treatment (AID 1296009); further: nearly all actives have a fitted effect of over 60% in size
# Settings: MCC and control cell lines, CellTiter-Glo viability, 72 h; series mostly up to 92 µM; activity change, negative = cytotoxicity: at the top concentration
# Outline: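 Cells were treated for 72 hr at 37 degree celsius with compounds in 8- or 11-point dose response. Viability was read by CellTiter-Glo luminescence, normalized to no-cell (cytotoxicity) and DMSO controls.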
row,Structure (SMILES),outcome
1,O=C(NCc1ccc(F)cc1)C(=O)c1c[nH]c2ccccc12,inactive
2,CC(C)[C@@H]1C(=O)N(S(C)(=O)=O)[C@@H]2CCN(C(=O)/C=C/CN3CCCCC3)[C@H]21,inactive
3,CCC(CC)C(=O)Nc1sc2c(c1C#N)CCC(C(C)(C)CC)C2 (configuration not stated),inactive
4,C[C@@H]1CC[C@]2(C(=O)O[C@@H]3O[C@H](CO[C@@H]4O[C@H](CO)[C@@H](O)[C@H](O)[C@H]4O)[C@@H](O)[C@H](O)[C@H]3O)CC[C@]3(C)C(=CCC4[C@@]5(C)CC[C@H](O)[C@](C)(C(=O)O)C5CC[C@]43C)[C@@H]2[C@]1(C)O (some centres not stated),inactive [at 9.27 µM]
5,CC1(CO)CC(O)C2(C)CCC3(C)C(=CCC4C5(C=O)CCC(OC6OC(C(=O)O)C(O)C(O)C6OC6OC(C(=O)O)C(O)C(O)C6O)C(C)(C)C5CCC43C)C2C1 (configuration not stated),inactive [at 9.27 µM]
6,Cc1ncc([N+](=O)[O-])n1CC(O)CN1CCOCC1 (configuration not stated),inactive
7,Cc1cc(-c2nncc3c(C(C)(C)C)c(OCc4ncnn4C)nn23)no1,inactive
8,C/C=C/C=C/C1=C2C(=O)C3(C)C4C(C(=O)CC(O)/C=C/C)=C(O1)C1(C)C2C2(C)OC1(O)C4(C)OC23O (configuration not stated),inactive [at 17.4 µM]
9,Fc1ccc(-c2nc(C3CCNCC3)sc2-c2ccnc(NC3CC3)n2)cc1,inactive
10,CCC(C)C(=O)OC[C@H]1O[C@H](O[C@H]2O[C@H](CO)[C@@H](O)[C@H](O)[C@H]2O)[C@H](O)[C@@H](O)[C@@H]1O (some centres not stated),inactive [at 17.4 µM]
11,CC1=CC(=O)CC(C)(C)C1(O)CCC(C)O (configuration not stated),inactive
12,O=C(O[C@H]1[C@@H]2C=CO[C@@H](O[C@@H]3O[C@H](CO)[C@@H](O)[C@H](O)[C@H]3O)[C@@H]2[C@@]2(CO)O[C@@H]12)c1ccc(O)c(O)c1,inactive [at 17.4 µM]
